Assays:
Test in all cases: HT-SELEX; 20 mM HEPES pH 7, 140 mM KCl, 5 mM NaCl, 1 mM K2HPO4, 2 mM MgSO4, 100 uM EGTA, ZnSO4, 0.1% Tween20; room temperature, 1 h; high values mean tight binding
Details in all cases: protein: ivt; tags: eGFP (N-terminal); dsDNA, one strand shown
ZNF721 full-length = ZNF721 full-length (Homo sapiens, UniProt Q8TF20-2 1-923)
Procedure, shortened: (§1)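 Tagged transcription factor, expressed in HEK293 lysate or cell-free extract as a full-length protein or DNA-binding-domain fragment, was held on beads. It bound a randomized 40-base DNA library during 1 h at room temperature in low-stringency HEPES/KCl buffer with Tween20. Eluted DNA went through successive PCR cycles and Illumina sequencing of ~3 million 60 bp reads per sample. A higher relative k-mer count in the selected reads denotes tighter binding.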

ZNF721 DBD1 = ZNF721 DBD1 (Homo sapiens, UniProt Q8TF20-2 29-461)
Procedure, shortened: as §1

ZNF721 DBD2 = ZNF721 DBD2 (Homo sapiens, UniProt Q8TF20-2 395-923)
Procedure, shortened: as §1

Chain of ZNF721 full-length (Q8TF20 other isoform, or with tags, fused parts or gaps): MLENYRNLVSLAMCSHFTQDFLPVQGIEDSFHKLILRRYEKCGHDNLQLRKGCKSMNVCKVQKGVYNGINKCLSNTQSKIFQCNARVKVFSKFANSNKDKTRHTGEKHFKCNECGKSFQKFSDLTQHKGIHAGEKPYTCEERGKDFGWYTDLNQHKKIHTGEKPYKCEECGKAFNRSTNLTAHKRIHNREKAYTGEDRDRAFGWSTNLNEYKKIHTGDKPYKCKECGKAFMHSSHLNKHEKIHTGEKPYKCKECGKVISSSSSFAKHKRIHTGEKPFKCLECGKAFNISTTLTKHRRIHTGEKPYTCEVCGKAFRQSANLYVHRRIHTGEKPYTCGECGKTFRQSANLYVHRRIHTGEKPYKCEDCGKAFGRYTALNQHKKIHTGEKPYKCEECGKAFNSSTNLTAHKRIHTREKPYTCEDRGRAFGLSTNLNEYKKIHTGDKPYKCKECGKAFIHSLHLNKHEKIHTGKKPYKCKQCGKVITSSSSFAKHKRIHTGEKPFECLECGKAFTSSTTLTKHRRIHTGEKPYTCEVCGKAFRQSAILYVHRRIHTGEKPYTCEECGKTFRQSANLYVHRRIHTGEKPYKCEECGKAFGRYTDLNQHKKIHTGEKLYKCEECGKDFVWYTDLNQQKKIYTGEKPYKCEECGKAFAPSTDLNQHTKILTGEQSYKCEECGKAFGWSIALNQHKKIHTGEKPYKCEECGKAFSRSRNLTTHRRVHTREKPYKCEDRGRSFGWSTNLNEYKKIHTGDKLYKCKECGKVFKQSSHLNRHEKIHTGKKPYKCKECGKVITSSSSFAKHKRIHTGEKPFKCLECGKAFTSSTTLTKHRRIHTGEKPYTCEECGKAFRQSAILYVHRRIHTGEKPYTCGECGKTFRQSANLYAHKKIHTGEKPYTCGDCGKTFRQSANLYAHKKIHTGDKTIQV
Chain of ZNF721 DBD1 (Q8TF20 17-449): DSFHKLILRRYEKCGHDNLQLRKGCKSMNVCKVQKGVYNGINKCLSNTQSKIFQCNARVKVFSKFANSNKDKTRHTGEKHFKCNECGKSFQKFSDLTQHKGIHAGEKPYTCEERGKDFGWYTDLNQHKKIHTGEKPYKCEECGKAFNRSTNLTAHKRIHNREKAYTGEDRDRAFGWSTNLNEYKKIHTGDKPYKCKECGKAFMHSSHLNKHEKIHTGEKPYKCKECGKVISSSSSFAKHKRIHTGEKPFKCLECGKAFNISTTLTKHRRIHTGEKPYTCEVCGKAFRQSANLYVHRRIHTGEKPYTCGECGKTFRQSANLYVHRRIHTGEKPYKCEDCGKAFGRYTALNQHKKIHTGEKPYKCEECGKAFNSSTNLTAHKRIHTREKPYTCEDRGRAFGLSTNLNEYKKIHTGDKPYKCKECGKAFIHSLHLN
Chain of ZNF721 DBD2 (Q8TF20 383-911): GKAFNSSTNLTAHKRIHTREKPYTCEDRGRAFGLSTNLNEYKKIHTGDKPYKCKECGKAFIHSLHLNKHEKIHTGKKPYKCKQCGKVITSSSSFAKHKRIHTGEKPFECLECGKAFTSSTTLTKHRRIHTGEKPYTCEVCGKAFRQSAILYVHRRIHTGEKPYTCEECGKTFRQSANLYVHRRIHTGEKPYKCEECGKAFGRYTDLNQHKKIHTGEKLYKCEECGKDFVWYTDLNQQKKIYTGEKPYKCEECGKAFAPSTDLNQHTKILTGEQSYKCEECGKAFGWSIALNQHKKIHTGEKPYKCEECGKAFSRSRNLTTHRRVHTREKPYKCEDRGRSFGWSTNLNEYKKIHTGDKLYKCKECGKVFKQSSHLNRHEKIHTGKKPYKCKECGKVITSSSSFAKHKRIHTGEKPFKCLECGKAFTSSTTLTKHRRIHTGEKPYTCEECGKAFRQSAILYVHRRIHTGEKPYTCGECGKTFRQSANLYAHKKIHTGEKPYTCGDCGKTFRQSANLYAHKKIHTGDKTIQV

| Sequence | binding signal (ZNF721 full-length) | binding signal (ZNF721 DBD1) | binding signal (ZNF721 DBD2) |
| --- | --- | --- | --- |
| ACCCCCACAC | 0.108 relative 10-mer count | 0.00312 relative 10-mer count | 0.00527 relative 10-mer count |
| AGCCCCACCC | 0.106 relative 10-mer count | 0.00312 relative 10-mer count | 0.00959 relative 10-mer count |
| CACCCTCCCA | 0.123 relative 10-mer count | 0.00555 relative 10-mer count | 0.00443 relative 10-mer count |
| CCACCCCACA | 0.163 relative 10-mer count | 0.00564 relative 10-mer count | 0.00791 relative 10-mer count |
| AGCGTTTCCA | 0.214 relative 10-mer count | 0.00252 relative 10-mer count | 0.459 relative 10-mer count |
| CCGCCCCGCC | 0.156 relative 10-mer count | 0.00592 relative 10-mer count | 0.00216 relative 10-mer count |
| AAAAAGCAGA | 0.107 relative 10-mer count | 0.00183 relative 10-mer count | 0.0852 relative 10-mer count |
| CGCCCCCTCC | 0.135 relative 10-mer count | 0.00605 relative 10-mer count | 0.00407 relative 10-mer count |
| CACCCCCCTC | 0.127 relative 10-mer count | 0.00633 relative 10-mer count | 0.00479 relative 10-mer count |
| AGGGGGGCGG | 0.108 relative 10-mer count | 0.00417 relative 10-mer count | 0.0012 relative 10-mer count |
| AACAGCATGA | 0.198 relative 10-mer count | 0.00188 relative 10-mer count | 0.308 relative 10-mer count |
| CAAAAAAAGC | 0.202 relative 10-mer count | 0.0258 relative 10-mer count | 0.0675 relative 10-mer count |
| CACCGCCCAC | 0.123 relative 10-mer count | 0.00482 relative 10-mer count | 0.00372 relative 10-mer count |
| GAAGCGTACC | 0.104 relative 10-mer count | 0.0792 relative 10-mer count | 0.0018 relative 10-mer count |
| CCCCCCCATC | 0.115 relative 10-mer count | 0.00358 relative 10-mer count | 0.00324 relative 10-mer count |
| CCCCCACCCA | 0.256 relative 10-mer count | 0.00931 relative 10-mer count | 0.00348 relative 10-mer count |
| AAGCTGCACC | 0.143 relative 10-mer count | 0.0827 relative 10-mer count | 0.0024 relative 10-mer count |
| GCCCCCTCCC | 0.134 relative 10-mer count | 0.00633 relative 10-mer count | 0.00384 relative 10-mer count |
| CAGCATACCC | 0.596 relative 10-mer count | 0.00271 relative 10-mer count | 0.909 relative 10-mer count |
| CTTTTTTTTC | 0.171 relative 10-mer count | 0.0293 relative 10-mer count | 0.0669 relative 10-mer count |

| Sequence | binding signal (ZNF721 full-length) | binding signal (ZNF721 DBD1) | binding signal (ZNF721 DBD2) |
| --- | --- | --- | --- |
| CAACCACCCC | 0.13 relative 10-mer count | 0.00486 relative 10-mer count | 0.00252 relative 10-mer count |
| CCCCTCCCCG | 0.128 relative 10-mer count | 0.00527 relative 10-mer count | 0.00216 relative 10-mer count |
| CTCCCCCCCC | 0.158 relative 10-mer count | 0.00761 relative 10-mer count | 0.003 relative 10-mer count |
| GCTTTTTTCC | 0.267 relative 10-mer count | 0.0895 relative 10-mer count | 0.0308 relative 10-mer count |
| AAAAAGCATC | 0.123 relative 10-mer count | 0.0262 relative 10-mer count | 0.0225 relative 10-mer count |
| GGGGGCGGGA | 0.119 relative 10-mer count | 0.00537 relative 10-mer count | 0.00144 relative 10-mer count |
| CCCGCCACCC | 0.304 relative 10-mer count | 0.0125 relative 10-mer count | 0.00252 relative 10-mer count |
| CCTCCACCCA | 0.111 relative 10-mer count | 0.00505 relative 10-mer count | 0.00527 relative 10-mer count |
| CCTCCCTCCC | 0.179 relative 10-mer count | 0.00931 relative 10-mer count | 0.00479 relative 10-mer count |
| GGGGGGTGGA | 0.145 relative 10-mer count | 0.00615 relative 10-mer count | 0.00407 relative 10-mer count |
| AGCAGCATAC | 0.146 relative 10-mer count | 0.00179 relative 10-mer count | 0.164 relative 10-mer count |
| CACAAAAAAA | 0.181 relative 10-mer count | 0.0107 relative 10-mer count | 0.0847 relative 10-mer count |
| CCCCCACCTC | 0.198 relative 10-mer count | 0.00945 relative 10-mer count | 0.00551 relative 10-mer count |
| GGGGTGGGCA | 0.11 relative 10-mer count | 0.00381 relative 10-mer count | 0.00395 relative 10-mer count |
| CCCTCACCAC | 0.104 relative 10-mer count | 0.00482 relative 10-mer count | 0.00587 relative 10-mer count |
| CCCACCCATC | 0.112 relative 10-mer count | 0.00514 relative 10-mer count | 0.00587 relative 10-mer count |
| CCTCCCACCC | 0.255 relative 10-mer count | 0.0139 relative 10-mer count | 0.00599 relative 10-mer count |
| CCTTCCCCCC | 0.104 relative 10-mer count | 0.00472 relative 10-mer count | 0.00264 relative 10-mer count |
| CCCCCCATCC | 0.15 relative 10-mer count | 0.00509 relative 10-mer count | 0.00419 relative 10-mer count |
| CCAACCCACC | 0.171 relative 10-mer count | 0.00642 relative 10-mer count | 0.00395 relative 10-mer count |

| Sequence | binding signal (ZNF721 full-length) | binding signal (ZNF721 DBD1) | binding signal (ZNF721 DBD2) |
| --- | --- | --- | --- |
| ACCCTCCCCA | 0.105 relative 10-mer count | 0.00509 relative 10-mer count | 0.00515 relative 10-mer count |
| CACCACACCC | 0.12 relative 10-mer count | 0.00486 relative 10-mer count | 0.00336 relative 10-mer count |
| CCCACCACGC | 0.108 relative 10-mer count | 0.00408 relative 10-mer count | 0.00539 relative 10-mer count |
| GAAAAAAGCA | 0.344 relative 10-mer count | 0.0533 relative 10-mer count | 0.15 relative 10-mer count |
| CAGCGTTACC | 0.138 relative 10-mer count | 0.00147 relative 10-mer count | 0.297 relative 10-mer count |
| AGTGTCTCCA | 0.147 relative 10-mer count | 0.0423 relative 10-mer count | 0.282 relative 10-mer count |
| GTGGTGGGGA | 0.14 relative 10-mer count | 0.00674 relative 10-mer count | 0.00443 relative 10-mer count |
| AACAGGGTAT | 0.138 relative 10-mer count | 0.00119 relative 10-mer count | 0.2 relative 10-mer count |
| AAAAAAGAAG | 0.101 relative 10-mer count | 0.0198 relative 10-mer count | 0.0207 relative 10-mer count |
| CCCCCCTGCC | 0.121 relative 10-mer count | 0.00399 relative 10-mer count | 0.00168 relative 10-mer count |
| AAAAAGAGCA | 0.108 relative 10-mer count | 0.0078 relative 10-mer count | 0.0193 relative 10-mer count |
| CCCCGACCAC | 0.111 relative 10-mer count | 0.00422 relative 10-mer count | 0.00395 relative 10-mer count |
| CCACCCGCCA | 0.108 relative 10-mer count | 0.00445 relative 10-mer count | 0.00491 relative 10-mer count |
| CGTCCCCCAC | 0.104 relative 10-mer count | 0.00468 relative 10-mer count | 0.00407 relative 10-mer count |
| CACTTCATAC | 0.747 relative 10-mer count | 1 relative 10-mer count | 0.00144 relative 10-mer count |
| AGGGTGGGGG | 0.202 relative 10-mer count | 0.0102 relative 10-mer count | 0.00563 relative 10-mer count |
| AAAAAAAGCG | 0.217 relative 10-mer count | 0.0356 relative 10-mer count | 0.0422 relative 10-mer count |
| ACCCGCCCAC | 0.115 relative 10-mer count | 0.00413 relative 10-mer count | 0.00288 relative 10-mer count |
| CACCCCACCA | 0.182 relative 10-mer count | 0.00725 relative 10-mer count | 0.00587 relative 10-mer count |
| GGGTGGGGCA | 0.104 relative 10-mer count | 0.00344 relative 10-mer count | 0.00216 relative 10-mer count |
